Compound activity (PubChem BioAssay)
Only some compounds are listed: those with a hit (about 2.3% of all), similar ones and a draw of the others.
Tau FP inhib = tau fibrillization inhibition (FP); P10636; K18 P301L tau heparin fibrillization, Alexa594 FP, 6 h; Potency, µM (top dose mostly 57.7 µM), for the others: at the top dose activity, negative = inhibition, actives largely listed as inhibitors; 280,000 compounds, 0.39% hits; AID 1468; further: potency means the concentration at half of the fitted maximal effect; nearly all actives have a fitted effect of over 55% in size
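Human K18 P301L fragment (15 uM unlabeled plus 0.24 uM Alexa 594-labeled) in 100 mM sodium acetate pH 7 with compound, aggregation induced by 20 uM heparin for 6 hr at 37 C. ThT (30 uM) added for 1 hr, then Alexa 594 FP read.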
Tau fibril ThT = inhibitors of human tau fibril formation, thioflavin T binding | P10636 | Potency, µM (highest dose often 57.4 µM), inactives show at the top dose activity, negative = inhibition, hits mostly inhibitors | recombinant tau K18 P301L, heparin-induced fibrillization, ThT fluorescence | 270,000 compounds, 2.1% hits | AID 1460; further: potency means the concentration at half of the fitted maximal effect; nearly all actives have a fitted effect of over 55% in size
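Recombinant human tau K18 fragment […] carrying P301L, 15 uM unlabeled plus 0.24 uM Alexa 594-labeled, was fibrillized with 20 uM heparin in 100 mM sodium acetate pH 7 for 6 hr at 37 C; 30 uM ThT fluorescence read after 1 hr.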
FBPA coupling cs = counter-screen for Giardia aldolase inhibitors: coupling enzyme system; 290,000 compounds, 0.67% hits; coupling enzyme system counterscreen, AmpLite Red fluorescence; activity change, negative = inhibition, % at 58.2 µM, hits read low; in the data active means activity change below about -30%
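Compounds tested against the coupling enzymes alone at 57.5 uM final; readout was AmpLite Red fluorescence (525/598 nm) after 20 min at RT.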
USP1 inh = blocks the human USP1/UAF1 deubiquitinase complex; O94782; recombinant USP1/UAF1, Ub-Rhodamine cleavage fluorescence; Potency, µM (highest dose often 57.1 µM), for the others: at the top dose activity change, negative = inhibition, hits mostly inhibitors; 390,000 compounds, 0.23% hits; AID 743255; further: potency means the concentration at half of the fitted maximal effect; nearly all actives have a fitted effect of over 60% in size
Target sequence (O94782 whole entry, looked up): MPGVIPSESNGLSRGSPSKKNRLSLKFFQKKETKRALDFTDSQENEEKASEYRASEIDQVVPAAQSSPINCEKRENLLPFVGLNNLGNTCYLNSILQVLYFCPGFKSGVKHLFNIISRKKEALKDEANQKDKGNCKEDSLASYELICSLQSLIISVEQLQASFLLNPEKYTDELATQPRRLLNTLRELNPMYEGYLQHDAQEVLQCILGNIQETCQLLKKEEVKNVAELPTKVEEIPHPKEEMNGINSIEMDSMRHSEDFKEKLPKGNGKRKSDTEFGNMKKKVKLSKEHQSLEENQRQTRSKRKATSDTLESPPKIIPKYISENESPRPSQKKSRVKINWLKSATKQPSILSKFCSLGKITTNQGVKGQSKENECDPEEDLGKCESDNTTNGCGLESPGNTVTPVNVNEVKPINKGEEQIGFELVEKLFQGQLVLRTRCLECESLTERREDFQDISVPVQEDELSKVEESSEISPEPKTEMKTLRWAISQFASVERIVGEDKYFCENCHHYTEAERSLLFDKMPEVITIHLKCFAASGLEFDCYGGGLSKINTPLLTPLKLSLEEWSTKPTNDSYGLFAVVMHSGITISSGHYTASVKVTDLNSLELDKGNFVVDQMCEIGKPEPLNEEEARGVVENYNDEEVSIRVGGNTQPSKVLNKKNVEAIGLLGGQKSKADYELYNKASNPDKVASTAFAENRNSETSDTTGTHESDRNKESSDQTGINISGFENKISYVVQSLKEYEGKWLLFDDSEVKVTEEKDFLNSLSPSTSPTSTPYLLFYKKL
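In this screen, compounds sit with the deubiquitinase complex (1nM) for 15 min at room temperature before Ub-Rho is added at 150nM final. Fluorescence rise is then followed for 6 reads every 60 seconds.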
Tau fluor counter = counter-screen for tau fibril formation inhibitors; 280,000 compounds, 0.93% hits; Potency, µM (highest dose often 57.7 µM), inactives show top-dose activity change, negative = decrease; tau K18 P301L Alexa594 fluorescence, heparin fibrillization; AID 1463; further: potency means the concentration at half of the fitted maximal effect; nearly all actives have a fitted effect of over 55% in size
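Human tau K18 P301L (15 uM unlabeled, 0.24 uM Alexa 594-labeled) in 100 mM sodium acetate pH 7 with 20 uM heparin, 6 hr at 37 C. ThT 30 uM added, 1 hr ambient; Alexa 594 FP and total fluorescence read at 555/632 nm.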
Numbers without * were called inactive; ? = inconclusive; · = no result given; [ ] = remark or other dose. Unless noted, the call rests on the fitted dose curve; in most records, active means well fitted curve in the direction sought with a large enough effect; inconclusive means small, poorly fitted or top-dose-only effect, or another doubt; inactive means no such curve, though single readings can be large; an effect the other way counts as inactive or inconclusive. On the % scale 0 is the no-effect control and ±100 the full control effect.

SMILES	Tau FP inhib	Tau fibril ThT	FBPA coupling cs	USP1 inh	Tau fluor counter
O=c1c2c(-c3ccc(Cl)cc3)csc2ncn1/N=C/c1cccc([N+](=O)[O-])c1O	1%	16µM*	8	-17%	-11%
O=C(Nc1nc2c(s1)CN(Cc1ccccc1)CC2)c1cccc(S(=O)(=O)N2CCc3ccccc32)c1	-18%	?	·	28µM*	-30%
O=C(O)C1CCN(C(=O)c2ccccc2Cl)CC1	2%	2%	5	-15%	-4%
S=C(N=Nc1ccccc1)NNc1ccccc1	?	25µM*	-2	-24%	20µM*[quencher]
CC1(C)CC(=O)C(CC2C(=O)CC(C)(C)CC2=O)C(=O)C1	?	10µM*	-5	-16%	?
COc1ccc(OC(=O)c2nc(SCc3ccc(F)cc3)ncc2Cl)cc1	-8%	?	·	7%	-17%
CS(=O)(=O)Nc1cccc(-c2ccc3ncnc(NCCN4CCOCC4)c3c2)c1	·	·	0	·	·
NC1=NC(=O)/C(=C\c2ccco2)S1	?	18µM*	-19	-10%	?
COc1ccc(C(=O)NCCC(=O)NCc2cc(=O)n(C)c(=O)n2C)cc1	·	·	·	-17%	·
O=C(c1ccccc1O)N1CCOCC1	-2%	-7%	0	-8%	-6%
COC(=O)c1cccc(N2C(=O)C(Cl)=C(N3CCOCC3)C2=O)c1	28µM*	14µM*	2	-14%	?
O=C(NC1CCN(Cc2ccccc2)CC1)c1cn(-c2ccccc2)nc1-c1cccnc1	·	·	·	-1%	·
O=C(O)CCC(=O)Nc1sc2c(c1C(=O)Nc1ccccc1)CCCCC2	?	14µM*	0	-12%	-30%
O=C(CCCN1C(=O)/C(=C/c2cccs2)SC1=S)Nc1ccc(O)c(C(=O)O)c1	0%	8.9µM*	18	·	?
COc1ccc2c(CNCCc3cccs3)c(C(=O)O)n(Cc3ccc(F)cc3Cl)c2c1	-4%	?	·	-27%	-22%
Cc1ccc(O)c(-c2cc3ccccc3[nH]2)c1	11%	13µM*	1	-23%	16µM*[quencher]
C=CC[n+]1c(/C=C2\C=Cc3cc(C)ccc3N2CC)ccc2ccccc21	-2%	3.5µM*	2	-11%	14µM*[fluorescent]
Cc1c(O)ccc(/C(Cc2ccc3ccccc3n2)=N\O)c1O	3%	-12%	4	-15%	-23%
O=C1c2cccc3c(N4CCCCC4)ccc(c23)C(=O)N1c1ccccc1O	2%	?	-3	28µM*	-21%
O=C(CCS(=O)(=O)c1ccc(Br)s1)Nc1cc(C(F)(F)F)cc(C(F)(F)F)c1	20µM*	-11%	·	-11%	?
N#C/C(=C(/O)c1ccc([N+](=O)[O-])o1)c1nc2ccccc2[nH]1	5%	7.1µM*	-2	-18%	?
Cc1ccc(NS(=O)(=O)c2ccc(Br)s2)nc1	?	28µM*	-37*	-21%	-15%
Cc1cc(N=Nc2c(O)c3ccccc3[nH]c2=O)ccc1N=Nc1ccc(C(=O)N(C)C)cc1	-9%	2.2µM*	1	-26%	?
C=CCN(CC=C)C(=S)Nc1ccc2nsnc2c1	?	?	-54*	-13%	-16%
CC1=CC2=C(OC1N(C)C)c1cccc3cccc(c13)C2=O (centres undefined)	?	20µM*	-28	-24%	-29%
SMILES	Tau FP inhib	Tau fibril ThT	FBPA coupling cs	USP1 inh	Tau fluor counter
COc1ccccc1NS(=O)(=O)c1ccc(N/N=C/c2ccccc2OCC(=O)O)c([N+](=O)[O-])c1	1%	10µM*	7	-11%	?
CCN=c1scc(-c2cccs2)n1/N=C/c1cc(OC)ccc1O	?	?	-4	-15%	?
Cc1ccc(S(=O)(=O)N(CC(=O)NCC2CCCO2)Cc2ccc(F)cc2)cc1 (centres undefined)	·	·	-4	-5%	·
Cc1occc1C(=O)N1CCN(S(=O)(=O)c2ccccc2)CC1	·	·	·	8%	·
Cc1ccc(S(=O)(=O)Nc2nc(C)c(NC(=O)OCCCl)s2)cc1	6%	-7%	-4	-21%	-13%
Nc1ccc(N=Nc2ccccc2)c2ccccc12	?	7.1µM*	-5	-18%	13µM*[quencher]
O=C(O)CC/C(=C\c1ccccc1[N+](=O)[O-])c1nc2ccccc2s1	6%	-13%	10	-6%	-6%
CCCCNc1cc(N2CCN(C3CCCCC3)CC2)c2noc3c2c1C(=O)c1ccccc1-3	7%	16µM*	·	?	?
Cc1ccccc1-c1ccc(Nc2ccc(N3CCOCC3)cc2)nn1	8%	14µM*	-12	-14%	?
Cc1ccc(C(=O)Nc2ccccc2C(=O)O)cc1S(=O)(=O)N1CCCCCC1	5%	-5%	·	-21%	-5%
COc1ccc(C2C(C#N)=C(C)NC3=C2C(=O)c2ccccc23)cc1 (centres undefined)	-11%	?	-1	-1%	-26%
Cc1ccc(COc2cccc3cc(-c4noc(-c5ccc(C)cc5)n4)c(=O)oc23)cc1	-16%	-4%	·	-25%	-14%
O=C(Nn1c(O)c(C=C2N=c3ccccc3=N2)sc1=S)c1ccc(Cl)cc1	?	11µM*	1	-23%	7.9µM*[quencher]
CSc1nncc(/C(C)=N\Nc2ccccc2)n1	-3%	2.8µM*	0	-11%	-8%
